Counter-ions that a name gives are not always drawn. Unmarked numbers belong to inactive results.
Key:
Details in all cases: 20 µM
[1] = test system: Salmonella enterica typhimurium; test: growth AUC normalised to DMSO control (fraction of control); higher = less growth inhibition, active = hit call of the paper
Method in brief: (§1)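 Pathogens were passaged twice under anaerobic conditions, then inoculated into pre-reduced mGAM plates at a starting OD578 of 0.01, with compound at 20 μM and 1% DMSO, and sealed with breathable membranes. For Haemophilus parainfluenzae, the medium was supplemented with hemin and NAD. OD578 was read every hour for 24 h in three biological replicates. Growth-curve AUC was calculated by the trapezoidal rule up to the exponential-to-stationary transition and normalised to DMSO controls on the same plate.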

[2] = test system: Shigella flexneri; test: as above
Method in brief: as §1

[3] = test system: Vibrio cholerae; test: as above
Method in brief: as §1

[4] = test system: Yersinia pseudotuberculosis; test: as above
Method in brief: as §1

[5] = test system: P. vulgatus RND KO; test: growth AUC normalised to DMSO control (median) (fraction of control); higher = less growth inhibition, active = hit call of the paper
Method in brief: (§2)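 For normalised area under the curve, growth curves were truncated at entry into stationary phase, integrated by the trapezoidal rule and divided against vehicle wells on the same plate. The curves came from strains passaged twice overnight without oxygen and then grown in mGAM in 96-well plates at a starting OD578 of 0.01. Each well held an approved-drug library compound at 20 μM with 1% DMSO, and OD578 was read hourly for 24 h in an anaerobic incubator. Values are medians of three biological replicates.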

[6] = test system: P. vulgatus WT; test: as above
Method in brief: as §2

[7] = test system: S. enterica typhimurium WT; test: as above
Method in brief: as §2

[8] = test system: S. enterica typhimurium tolC KO; test: as above
Method in brief: as §2
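For growth AUC normalised to DMSO control (median) in this document: active when median AUC fell below 0.1.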

Row | Compound | growth AUC normalised to DMSO control [1] | growth AUC normalised to DMSO control [2] | growth AUC normalised to DMSO control [3] | growth AUC normalised to DMSO control [4] | growth AUC normalised to DMSO control [5] | growth AUC normalised to DMSO control [6] | growth AUC normalised to DMSO control [7] | growth AUC normalised to DMSO control [8]
1 | NC(N)=Nc1nc(CSCC/C(N)=N/S(N)(=O)=O)cs1 [Famotidine] | 1 | 0.965 | 0.993 | 0.97 | 1.01 | 1.04 | 1.01 | 0.996
2 | C[N+]1(C)CCC(OC(=O)C(O)(c2ccccc2)C2CCCC2)C1 (stereo not given) [Glycopyrrolate bromide] | 1.02 | 1 | 1.01 | 1.01 | 1 | 0.984 | 1 | 0.993
3 | CCCc1nn(C)c2c(=O)[nH]c(-c3cc(S(=O)(=O)N4CCN(C)CC4)ccc3OCC)nc12 [Sildenafil] | 1.02 | 1.07 | 1.06 | 1.03 | 1.02 | 1.02 | 1.02 | 1
4 | Nc1ccc(S(N)(=O)=O)cc1 [Sulfanilamide] | 1.03 | 1.04 | 1.05 | 1.01 | 1.03 | 1.06 | 0.993 | 1
5 | CCCCOC(=O)c1ccc(N)cc1 [Butamben] | 0.994 | 0.995 | 0.989 | 0.937 | 1.03 | 1.03 | 0.998 | 1.01
6 | Cc1c(C)c2c(c(C)c1O)CCC(C)(C(=O)O)O2 (stereo not given) [Trolox] | 1 | 1.02 | 0.995 | 1.01 | 0.996 | 1.02 | 1 | 1
7 | COc1cc(N)c(Cl)cc1C(=O)NC1CCN(Cc2ccccc2)CC1 [Clebopride maleate] | 0.996 | 0.998 | 0.995 | 1 | 0.987 | 0.999 | 0.998 | 1
8 | C[C@]12CC[C@@H]3c4ccc(O)cc4CC[C@H]3[C@@H]1CC[C@@H]2O [Estradiol-17 beta] | 1.02 | 1.01 | 0.992 | 1.01 | 0.941 | 0.941 | 1.02 | 0.997
9 | CNCCCC12CCC(c3ccccc31)c1ccccc12 [Maprotiline hydrochloride] | 1 | 0.999 | 0.942 | 1.01 | 0.947 | 0.985 | 0.997 | 0.982
10 | CCN(CC)C(=O)c1ccc(O)c(OC)c1 [Ethamivan] | 0.981 | 1.03 | 1.03 | 1 | 1.04 | 1.06 | 1.01 | 1.01
11 | CC(C)(C)NCC(O)COc1cccc2c1CCC(=O)N2 (stereo not given) [Carteolol hydrochloride] | 1 | 0.985 | 0.993 | 1 | 0.945 | 0.968 | 0.998 | 0.991
12 | Nc1ccc(O)c(C(=O)O)c1 [Mesalamine] | 1.01 | 1.02 | 1.02 | 1.03 | 1 | 1.03 | 0.998 | 1.01
13 | CC(=C(CCO)SSCC1CCCO1)N(C=O)Cc1cnc(C)nc1N (stereo in doubt) [Fursultiamine hydrochloride] | 1.01 | 0.965 | 1 | 1.01 | 1.02 | 0.995 | 0.986 | 0.999
14 | Cc1oncc1C(=O)Nc1ccc(C(F)(F)F)cc1 [Leflunomide] | 0.989 | 0.988 | 0.914 | 1 | 0.957 | 1 | 0.996 | 0.896
15 | CC[C@H]1OC(=O)[C@H](C)[C@@H](O[C@H]2C[C@@](C)(OC)[C@@H](O)[C@H](C)O2)[C@H](C)[C@@H](O[C@@H]2O[C@H](C)C[C@H](N(C)C)[C@H]2O)[C@](C)(OC)C[C@@H](C)C(=O)[C@H](C)[C@@H](O)[C@]1(C)O [Clarithromycin] | 0.688 (active) | 0.508 (active) | 0.0231 (active) | 0.799 (active) | 0.0127 (active) | 0.0156 (active) | 0.744 | 0.00712 (active)
16 | OC(CCCN1CCCCC1)(c1ccccc1)c1ccccc1 [Diphenidol hydrochloride] | 0.999 | 1 | 1 | 1.01 | 1.04 | 1.04 | 1 | 0.987
17 | COCCCC/C(=N\OCCN)c1ccc(C(F)(F)F)cc1 [Fluvoxamine maleate] | 0.992 | 0.974 | 0.943 | 0.993 | 0.968 | 0.963 | 0.991 | 0.957
18 | Nc1ccn([C@@H]2O[C@H](CO)[C@@H](O)[C@@H]2O)c(=O)n1 [Cytarabine] | 1 | 0.998 | 1 | 0.986 | 0.993 | 0.989 | 0.998 | 0.997
19 | CCCCNc1c(C(=O)OCC)c(C)nc2c1cnn2CC [Tracazolate hydrochloride] | 1 | 1.03 | 1.04 | 0.996 | 0.978 | 0.983 | 0.999 | 0.952
20 | CCN(CC)CCNC(=O)c1cc(Cl)c(N)cc1OC [Metoclopramide monohydrochloride] | 0.994 | 0.978 | 0.989 | 0.993 | 0.977 | 0.971 | 1 | 1
21 | CC(=O)NS(=O)(=O)c1ccc(N)cc1 [Sulfacetamide sodic hydrate] | 1 | 1.01 | 0.988 | 0.998 | 1.01 | 1.05 | 1.01 | 0.997
22 | O=C1NCCN1c1ncc([N+](=O)[O-])s1 [Niridazole] | 0.0187 (active) | 0.204 (active) | 0.036 (active) | 0.93 | 0.00953 (active) | 0.00802 (active) | 0.0321 (active) | 0.0104 (active)
23 | Nc1ccc(S(=O)(=O)Nc2ncccn2)cc1 [Sulfadiazine] | 0.989 | 0.974 | 1 | 0.987 | 0.996 | 0.995 | 0.986 | 1
24 | CCCOc1ccccc1-c1nc2[nH]nnc2c(=O)[nH]1 [Zaprinast] | 0.998 | 0.977 | 0.985 | 0.989 | 1 | 1.02 | 1 | 1
25 | CNCC[C@@H](Oc1ccccc1C)c1ccccc1 [Tomoxetine hydrochloride] | 1.01 | 1.02 | 1.01 | 1 | 0.954 | 0.969 | 0.996 | 0.974
26 | CN(CCCCCCCCCCN(C)C(=O)Oc1cccc([N+](C)(C)C)c1)C(=O)Oc1cccc([N+](C)(C)C)c1 [Demecarium bromide] | 0.99 | 1 | 0.984 | 1.01 | 0.944 | 0.88 | 0.991 | 0.922
27 | COC(=O)Nc1nc2cc(C(=O)c3cccs3)ccc2[nH]1 [Nocodazole] | 1.01 | 1.02 | 0.979 | 1 | 1.01 | 1.02 | 1.01 | 0.975
28 | CCCc1nc(C)c2c(=O)nc(-c3cc(S(=O)(=O)N4CCN(CC)CC4)ccc3OCC)[nH]n12 [Vardenafil] | 1.01 | 1 | 1.01 | 1.01 | 1.01 | 1.01 | 0.983 | 0.984
29 | N=C(N=C(N)N)N1CCOCC1 [Moroxidine hydrochloride] | 0.999 | 1 | 0.991 | 0.965 | 1.01 | 1.04 | 1.01 | 0.992
30 | Cc1c(-c2ccccc2)oc2c(C(=O)OCCN3CCCCC3)cccc2c1=O [Flavoxate hydrochloride] | 1 | 1.02 | 1.01 | 0.984 | 1.06 | 1.1 | 1.02 | 0.952
